Screens from PubChem.
Shown are actives, neighbours in structure and some others; about 1.9% of the full set was active somewhere.
TDP-43 yeast inh – inhibitors of TDP-43 toxicity in yeast; hit rate 1.8% among 410,000; AID 652104; Potency, µM (highest dose often 46.1 µM), inactives show at the top dose growth rescue (activation), usual class: activators; TDP-43 expressing yeast growth rescue, BacTiter-Glo, 24 h; note: potency is the fitted concentration of half-maximal effect; % of control where 0% means no effect; nearly all actives have a fitted effect of over 50% in size
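Readout is BacTiter-Glo luminescence of cell growth, so inhibitors register as activators. TDP-43-expressing yeast at OD600=0.02 in galactose medium, after raffinose pregrowth to mid-log, were incubated with compound for 24 hr at 30 deg C.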
LDHA block – LDHA (human) enzyme inhibition; activity change, % (values are at about 110 or 230 µM); purified LDHA, NADH/diaphorase-resazurin fluorescence; stronger effect = lower value; P00338; hit rate 0.15% among 480,000; in the data active = activity change below about -30%; inconclusive = mostly about -25% to -30%;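 note: plate controls were DMSO wells for no effect and wells without enzyme for full effect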
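Human LDH5 (2 nM) was incubated with 0.06 mM NADH and 0.2 mM pyruvate for 5 min at room temperature in Tris pH 7.4. Remaining NADH was coupled through diaphorase/resazurin, and resorufin fluorescence was read at 0 and 20 min.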
Abeta rescue – A-beta toxicity reversal in yeast; hit rate 0.063% among 410,000; yeast expressing A-beta42, growth rescue, OD600, 48 h; response scale: 0% DMSO, 100% iron-clioquinol control; Potency, µM (top dose mostly 46.1 µM), most hits filed as activators; note: potency is the fitted concentration of half-maximal effect; nearly all actives have a fitted effect of over 55% in size
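Yeast growth medium received pinned compounds, then yeast cells expressing toxic A-beta were added; plates incubated at 30 C for 48 hr. Growth read as absorbance at 600 nm, normalized to DMSO and equimolar FeCl3 plus clioquinol controls.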
aSyn yeast inh – inhibitors of alpha-synuclein toxicity in yeast | Potency, µM (highest dose often 46.1 µM), for the others: at the highest dose growth rescue (activation), hits mostly activators | hit rate 0.14% among 370,000 | AID 652106 | Yeast expressing alpha-synuclein, growth rescue, BacTiter-Glo, 24 h; note: potency is the fitted concentration of half-maximal effect; % of control where 0% means no effect; nearly all actives have a fitted effect of over 65% in size
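Screening used galactose-induced yeast with toxic alpha-synuclein levels, exposed to compound for 24 hr at 30 deg C. Cell growth, read with BacTiter-Glo luminescence, gave the measured signal.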
PTHR1 agonist – agonists of human PTHR1 parathyroid hormone receptor | Q03431 | AID 743266 | hit rate 0.075% among 410,000 | HEK293 GP2 PTHR1 cells, GloSensor cAMP luminescence, 1 h | Potency, µM (series often up to 115 µM), without a hit: at the top dose activation, actives largely listed as activators; note: potency is the fitted concentration of half-maximal effect; nearly all actives have a fitted effect of over 55% in size
Target sequence (Q03431 whole entry, looked up): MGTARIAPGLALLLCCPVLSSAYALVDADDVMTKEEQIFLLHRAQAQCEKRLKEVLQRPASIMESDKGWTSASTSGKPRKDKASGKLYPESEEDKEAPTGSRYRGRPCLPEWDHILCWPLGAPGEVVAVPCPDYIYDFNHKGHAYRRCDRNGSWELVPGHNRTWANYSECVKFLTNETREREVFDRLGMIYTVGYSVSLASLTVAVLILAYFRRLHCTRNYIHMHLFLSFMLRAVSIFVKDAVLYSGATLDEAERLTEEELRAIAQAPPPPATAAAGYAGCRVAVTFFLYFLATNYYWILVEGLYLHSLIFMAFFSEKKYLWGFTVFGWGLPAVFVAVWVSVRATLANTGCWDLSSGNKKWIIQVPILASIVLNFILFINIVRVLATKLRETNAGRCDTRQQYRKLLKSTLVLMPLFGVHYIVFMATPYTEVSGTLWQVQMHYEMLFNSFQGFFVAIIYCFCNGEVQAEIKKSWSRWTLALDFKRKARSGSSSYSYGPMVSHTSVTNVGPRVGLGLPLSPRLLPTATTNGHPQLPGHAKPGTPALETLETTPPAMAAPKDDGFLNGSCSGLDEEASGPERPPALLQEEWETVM
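HEK-293-derived GP2 cells expressing PTHR1 and a GloSensor cAMP reporter, 3,000/well, plated overnight, given luciferin plus IBMX (each 0.5 mM as added) for 1 h at 37 °C, then compound for 1 h at 37 °C. Luminescence was read after 15 min at room temperature.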
FUS suppressor – FUS proteinopathy suppression in yeast | S. cerevisiae FUS-expressing, growth rescue, OD600, 24 h | Potency, µM (series often up to 76.6 µM), hits mostly activators | hit rate 0.24% among 390,000 | AID 1347120;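 note: potency is the fitted concentration of half-maximal effect; plate controls were DMSO vehicle for no effect and reference control for full effect; nearly all actives have a fitted effect of over 55% in size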
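Yeast expressing FUS under galactose induction, OD 0.005 in 2% galactose medium; compounds in a dilution series, 24 h at 30C. Growth rescue by absorbance at 600 nm; CP55940 positive control, DMSO negative.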
* hit, by the source's call; [ ] = dose if it differs, or a comment. Unless noted, calls come from the whole dose curve; as a rule, active = well fitted curve in the direction sought with a large enough effect; inconclusive = small, poorly fitted or top-dose-only effect, or another doubt; inactive = no such curve, though single readings can be large; an effect the other way counts as inactive or inconclusive.

`COc1cccc(CN2CCC(C(=O)N3CCN(Cc4ccc5c(c4)OCO5)CC3)CC2)c1` gave TDP-43 yeast inh -25.5%, LDHA block -33.1*, Abeta rescue inactive, aSyn yeast inh -4.4% and PTHR1 agonist -42.6%.
For Cc1ccc(-c2nnc(SCC(=O)N3CCc4ccccc43)o2)cc1 the results were TDP-43 yeast inh 16.9%, LDHA block -2.9, Abeta rescue inactive, PTHR1 agonist inactive and FUS suppressor inactive.
Screening c1ccc(-c2cc3ccccc3[nH]2)cc1 returned TDP-43 yeast inh 11.2µM*, LDHA block -2.0, Abeta rescue inactive, aSyn yeast inh -16.1%, PTHR1 agonist -30.8% and FUS suppressor inactive.
Screening COC(=O)[C@]12C[C@H](CC(=O)N3CCN(C(=O)c4ccco4)CC3)C(=O)N(Cc3cccc4ccccc34)C1=C[C@H](C1CCCC1)O[C@@H]2C returned FUS suppressor 15.8µM*.
Cc1ccc(-c2nc(CNS(=O)(=O)c3ccc(Cl)cc3)c(C)o2)cc1 was read as LDHA block 4.0.
For COc1ccc(C2=NN3C(C2)c2ccccc2OC3c2cccs2)cc1 (stereo not given) the results were TDP-43 yeast inh inconclusive, LDHA block 0.0, Abeta rescue inactive, aSyn yeast inh -17.1%, PTHR1 agonist -44.1% and FUS suppressor inactive.
`COC(=O)c1ccc2nc(-c3ccco3)c(Cc3ccc(C)cc3)n2c1` gave TDP-43 yeast inh 20µM*, LDHA block -1.4, Abeta rescue inactive, aSyn yeast inh inconclusive, PTHR1 agonist -14.0% and FUS suppressor inactive.
Cc1cccc(C)c1OCC(=O)Nc1cccc(NC(=O)c2ccco2)c1 was read as TDP-43 yeast inh 25.1µM*, LDHA block 2.8, Abeta rescue inactive, aSyn yeast inh 3.7%, PTHR1 agonist -27.6% and FUS suppressor inactive.
For CC(C)c1ccc(/C=C(\c2nc3ccccc3[nH]2)S(=O)(=O)c2ccccc2)cc1 the results were TDP-43 yeast inh 25.0%, LDHA block -3.7, Abeta rescue inactive, aSyn yeast inh 9.4%, PTHR1 agonist -97.0% and FUS suppressor inactive.
COc1ccc(CNC(=O)C2(C)Cc3c(-c4ccc5c(c4)OCO5)ccnc3O2)cc1OC (stereo not given) was read as TDP-43 yeast inh 19.7%, LDHA block -3.9, Abeta rescue inactive, aSyn yeast inh 8.91µM*, PTHR1 agonist -90.4% and FUS suppressor inactive.
Screening CC1CC1C(=O)OCC(=O)NC(=O)NC12CC3CC(CC(C3)C1)C2 (stereo not given) returned TDP-43 yeast inh -1.0%, LDHA block -1.9, Abeta rescue 8.91µM*, aSyn yeast inh 8.2%, PTHR1 agonist -15.9% and FUS suppressor inactive.
CN(C(=O)c1nc(-c2cccc(F)c2)n2c1CCCCC2)c1ccccc1F was read as TDP-43 yeast inh -1.0%, LDHA block 3.1, Abeta rescue inactive, PTHR1 agonist inactive and FUS suppressor inactive.
`c1ccc(CCc2nnc(CC3CCCCC3)s2)cc1` gave LDHA block -4.5.
CCCCCCC(=O)OCC(=O)c1ccc2c(c1)NC(=O)CO2 was read as TDP-43 yeast inh 15.8µM*, LDHA block -7.1, Abeta rescue inactive, aSyn yeast inh 8.4%, PTHR1 agonist -40.0% and FUS suppressor inactive.
For O=C(COc1ccc(-n2cnnn2)cc1)Nc1cccc(S(=O)(=O)N2CCOCC2)c1 the results were LDHA block -3.6.
`Cc1cc(C)cc(C(=O)NCCc2sc(-c3ccc(F)cc3)nc2C)c1` gave TDP-43 yeast inh 11.8%, LDHA block -0.7, Abeta rescue inactive, PTHR1 agonist inactive and FUS suppressor inactive.
COC(=O)c1ccccc1OS(=O)(=O)c1ccc2c(c1)CCC2 was read as LDHA block -3.7.
For Cc1ccc(-c2cc3ccccc3[nH]2)c(C)c1 the results were LDHA block 10.5.
Cc1nc2sc(C#N)c(N)c2c2c1CCCC2 was read as TDP-43 yeast inh inconclusive, LDHA block -1.1, Abeta rescue inactive, aSyn yeast inh 1.3%, PTHR1 agonist inactive and FUS suppressor inactive.
Screening CCNc1nc(N2CCCCC2)nc(-n2nnc(C(=O)OCC)c2C)n1 returned TDP-43 yeast inh 17.8µM*, LDHA block 2.9, Abeta rescue inactive, aSyn yeast inh 0.2%, PTHR1 agonist -2.5% and FUS suppressor inactive.
For CCN(CC)C(=O)Cc1n[nH]c(=O)c2ccccc12 the results were LDHA block -15.8.
CCOc1ccccc1N1CCN(C(=O)c2ccccc2)CC1 was read as TDP-43 yeast inh 14.6%, LDHA block 5.0, Abeta rescue inactive, aSyn yeast inh -3.1%, PTHR1 agonist -4.2%[57.5 µM] and FUS suppressor inactive.
Screening Cc1cccc(N2C(=O)C(O)=C(C(=O)c3cccs3)C2c2ccc(F)cc2)n1 (stereo not given) returned TDP-43 yeast inh -13.4%, LDHA block -1.6, Abeta rescue inactive, aSyn yeast inh 7.7%, PTHR1 agonist inactive and FUS suppressor inactive.
Screening Cc1ccc(Cl)cc1-n1ncc2c(NCCc3ccccc3)ncnc21 returned TDP-43 yeast inh 22.4µM*, LDHA block 1.5, Abeta rescue inactive, PTHR1 agonist -42.2% and FUS suppressor inactive.
For COc1ccc(S(=O)(=O)NNS(=O)(=O)c2ccc(OC)c(OC)c2)cc1OC the results were TDP-43 yeast inh -4.6%, LDHA block -81.3*, Abeta rescue inactive, aSyn yeast inh -0.2%, PTHR1 agonist -6.3% and FUS suppressor inactive.
For Cc1ccc(C2=NN(C(=O)CCl)C(c3cccs3)C2)o1 (stereo not given) the results were TDP-43 yeast inh 20µM*, LDHA block 0.0, Abeta rescue inactive, aSyn yeast inh 0.6%, PTHR1 agonist -29.7% and FUS suppressor inactive.
`Cc1oc(-c2ccccc2)nc1C(=O)N1CCN(C)CC1c1ccccc1` (stereo not given) gave LDHA block -1.4.
`O=C(COC(=O)/C=C/c1ccccc1)Nc1cccnc1Cl` gave TDP-43 yeast inh -18.5%, LDHA block -9.0, Abeta rescue inactive, aSyn yeast inh -8.8%, PTHR1 agonist -7.4% and FUS suppressor inactive.
For C=C1CC2(CC(c3ccccc3)OC(c3ccccc3)C2)OC1=O (stereo not given) the results were TDP-43 yeast inh 10µM*, LDHA block -3.3, Abeta rescue inactive, aSyn yeast inh 6.3% and PTHR1 agonist -51.8%.
`Cc1cccc([C@@H]2[C@@H]3C(=O)N(Cc4ccccc4)C(=O)[C@@H]3[C@]3(Cc4ccccc4)C(=O)N(c4cccc(F)c4)C(=O)N23)c1` gave TDP-43 yeast inh -8.3%, LDHA block -3.0, Abeta rescue inactive, aSyn yeast inh -2.4%, PTHR1 agonist inactive and FUS suppressor inactive.
